GLP-1R agonist = activates the human GLP-1 receptor; HEK293 GLP-1R CRE-luciferase, luminescence, 4-6 h; cells express a hypersensitive GLP-1R form; 380,000 tested, 0.007% active; Potency, µM (top dose mostly 45.6 µM), inactives show top-dose activation, hits mostly activators; P43220; note: % of control where 0% means no effect
Target sequence (P43220 whole entry, looked up): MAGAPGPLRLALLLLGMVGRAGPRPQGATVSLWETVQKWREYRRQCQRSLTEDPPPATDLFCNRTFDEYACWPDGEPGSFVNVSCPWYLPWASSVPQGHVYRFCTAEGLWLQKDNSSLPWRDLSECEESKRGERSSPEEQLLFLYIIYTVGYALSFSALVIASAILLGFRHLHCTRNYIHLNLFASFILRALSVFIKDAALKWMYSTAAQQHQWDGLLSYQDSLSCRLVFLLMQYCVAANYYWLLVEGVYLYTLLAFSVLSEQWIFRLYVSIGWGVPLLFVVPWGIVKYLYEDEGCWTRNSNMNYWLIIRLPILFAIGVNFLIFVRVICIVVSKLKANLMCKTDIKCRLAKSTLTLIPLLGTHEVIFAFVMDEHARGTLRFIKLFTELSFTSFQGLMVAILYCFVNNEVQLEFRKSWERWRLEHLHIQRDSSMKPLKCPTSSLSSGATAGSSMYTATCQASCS
GLP1R cytotox = cytotoxic in the GLP-1 receptor inverse agonist counter-screen; Potency, µM (top dose mostly 38.3 µM), inactives show top-dose activity change, negative = inhibition, hits mostly inhibitors; 410,000 tested, 0.13% active; HEK293 cAMP-luciferase reporter cells, luminescence, 24 h;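 note: loss of luciferase light is scored as toxicity; % is set by controls: 0 for no effect and ±100 for the full control effect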
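To flag toxic compounds, the library was rerun on cells for 24 hr at 37 deg C and 5% CO2. Viability-linked luminescence was captured 12 min after adding luciferase detection reagent.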
GLP-1R inv ag = GLP-1 receptor (human) inverse agonism; Potency, µM (titrated, usually from 38.3 µM), inactives show at the top dose activity change, negative = inhibition, usual class: inhibitors; HEK293 GLP-1R CRE-luciferase, luminescence, 24 h; GLP-1R form is constitutively active; P43220; 410,000 tested, 1.6% active; AID 624417; note: % is set by controls: 0 for no effect and ±100 for the full control effect; nearly all actives have a fitted effect of over 55% in size
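Cells are plated, allowed 12 hours at 37 deg C, then treated with compounds for 24 hr before luciferase detection reagent is added and luminescence is read after 12 min at room temperature. The HEK293 line carries constitutively active GLP-1R with a cAMP-responsive reporter.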
Pin1 inhibitor = inhibitors of human Pin1. Q13526. 390,000 tested, 0.009% active. AID 504891. Pin1 FP peptide displacement, HiFluor488, 10 min. Potency, µM (series often up to 115 µM), inactives show at the top dose activity, negative = inhibition, hits mostly inhibitors; active = well fitted inhibition curve with a large enough effect in the polarisation, with a control signal flat, not every such curve was filed as active; inconclusive = small, poorly fitted or top-dose-only effect, or effect the other way, or a change in a side signal; inactive = no such curve, though single readings can be large or run the other way; the % refers to the polarisation; note: % is set by controls: 0 for no effect and ±100 for the full control effect
Target sequence (Q13526 whole entry, looked up): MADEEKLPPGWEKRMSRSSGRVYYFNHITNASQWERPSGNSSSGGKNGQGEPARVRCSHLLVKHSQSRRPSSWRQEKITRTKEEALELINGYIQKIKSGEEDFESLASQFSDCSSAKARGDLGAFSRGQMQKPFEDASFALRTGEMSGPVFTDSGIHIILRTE
Tb PFK inh = blocks T. brucei phosphofructokinase. O15648. T. brucei PFK, ADP-Glo luminescence. Potency, µM (titrated, usually from 57.5 µM), inactives show at the top dose activity, negative = inhibition, actives largely listed as inhibitors. 330,000 tested, 0.17% active;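 note: 0% = uninhibited 1x PFK enzyme wells and -100% = no-enzyme wells; nearly all actives have a fitted effect of over 60% in size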
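Activity is normalized to no-enzyme wells (full inhibition) and 1.25 nM enzyme wells (no inhibition). Reaction: 0.5 mM F6P, 0.1 mM ATP, 45 min RT, ADP-Glo luminescence; concentration-response curves fitted and classed by quality.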
PGK inhibitor = T. brucei PGK inhibition. P07378. PGK/GAPDH coupled, Kinase-Glo luminescence, 60 min. Potency, µM (doses to about 57.5 µM), inactives show at the highest dose activity change, negative = inhibition, usual class: inhibitors. 380,000 tested, 0.043% active. AID 602233; note: % is set by controls: 0 for no effect and ±100 for the full control effect; nearly all actives have a fitted effect of over 60% in size
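Recombinant glycosomal PGK reaction used 1,3-bisphosphoglycerate generated in-well by GAPDH (100nM final) in 100mM TEA pH 7.6, 5mM MgCl2, 0.01% Tween-20. After 60 minutes at room temperature, ATP was read by Kinase-Glo Plus luminescence end-point.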
Starred values were filed as active, the others as inactive; i = inactive; ? = inconclusive; · = no result given. This is a sample that favours compounds with a hit; in the whole collection about 1.8% have one here. Unless noted, calls come from the whole dose curve; as a rule, active = well fitted curve in the direction sought with a large enough effect; inconclusive = small, poorly fitted or top-dose-only effect, or another doubt; inactive = no such curve, though single readings can be large; an effect the other way counts as inactive or inconclusive. Potency is the fitted concentration of half-maximal effect.

SMILES | GLP-1R agonist | GLP1R cytotox | GLP-1R inv ag | Pin1 inhibitor | Tb PFK inh | PGK inhibitor
CCn1nc(C)c2c(-c3ccccc3)cc(=O)n(C(C)C(=O)Nc3cccc(F)c3)c21 (stereo not given) | · | 0% | 7.9µM* | 2% | · | i
COc1ccc(C2Nc3ccccc3C(=O)N2Cc2ccco2)cc1OC (stereo not given) | · | · | · | 5% | · | ·
COc1ccccc1C(=O)COC(=O)c1ccccc1O | 12% | -2% | -17% | 0% | 2% | i
Cc1c(C)n(Cc2ccccc2)c2ccc(C(=O)NCCCN3CCOCC3)cc12 | 19% | -24% | 1µM* | -9% | -4% | i
COc1ccc(CCNCC(=O)Nc2ccc(C)c(Br)c2)cc1OC | -3% | -10% | 11µM* | -10% | -3% | i
CC(CN(C)C)CN1c2ccccc2S(=O)(=O)c2ccccc21 (stereo not given) | 4% | · | · | · | · | ·
O=[N+]([O-])c1cccc(-c2nc(-c3cccs3)c(-c3cccs3)[nH]2)c1 | 1% | 0% | 2.5µM* | -2% | 8% | -8%
O=C(Nc1ccc(OCC(=O)N2CCC(Cc3ccccc3)CC2)cc1)c1ccco1 | -6% | -2% | 0% | ? | 1% | -3%
CC(C)(C)OC(=O)N(CCc1ccccc1)Cc1ccccc1OCc1cccc(NC(=O)C2CCC2)c1 | 1% | -5% | 8.9µM* | 10% | · | -8%
c1ccc(Cn2cc(CN3CCCCO3)c(-c3ccc4c(c3)OCO4)n2)cc1 | 3% | -9% | 11µM* | 1% | -1% | 8%
Cc1cc([N+](=O)[O-])cc2c1NC(=O)C2(O)N1CCCC(C)C1 (stereo not given) | 12% | ? | -4% | -6% | 7% | ·
O=C(Nc1cccc(Br)c1)c1ccc(CN2CCc3ccccc3C2)cc1 | 1% | -15% | 2.2µM* | 9% | -9% | 1%
CCOc1ccc(C2=Nn3c(nnc3-c3ccc(OC)cc3)SC2)cc1 | 10µM* | -18% | 0% | ? | 2% | -1%
O=[S+]([O-])(c1cc2ccccc2o1)N1CCN([S+](=O)([O-])c2c(F)cccc2F)CC1 | · | · | · | 2% | · | ·
Cc1cccc(N2C(=O)CC(Sc3nc(C)c4c(n3)CCCC4)C2=O)c1 (stereo not given) | 22% | 5µM* | -22% | 2% | -9% | -8%
Clc1cccc(-n2ncc3c(NCCCn4ccnc4)ncnc32)c1 | · | -7% | ? | 6% | · | 8%
COc1ccc(CNC(=S)NC(C)CCc2ccccc2)cc1 (stereo not given) | -1% | ? | 10µM* | 3% | -2% | -4%
CCOc1ccc(NC(=O)CCS(=O)(=O)c2cc3c4c(c2)CCN4C(=O)CC3)cc1 | · | -1% | -5% | -3% | · | 7%
O=C(CSc1ccc2nc(-c3ccccc3)cn2n1)Nc1cccc(F)c1 | · | -3% | -5% | ? | · | i
COc1ccc(CNC(=O)c2ccc(-c3nc(CSc4ccccc4)c(C)o3)cc2)c(OC)c1 | · | 1% | -9% | -1% | · | i
O=C(Nc1cccc(Cl)c1)c1ccc(NCCCN2CCOCC2)c([N+](=O)[O-])c1 | -10% | -10% | 5µM* | 19% | 2% | -10%
COc1cccc(/C=N/NC(=O)c2ccoc2C)c1O | 3% | -41% | 1.3µM* | -3% | -12% | ?
COc1ccc2oc(C(=O)N3CCN(C(c4ccccc4)c4ccccc4)CC3)c(C)c2c1 | 11% | 1% | 5.6µM* | 11% | 4% | 8%
CCOC(=O)N1CCN(C(=O)c2ccc3[nH]c(C)c(C)c3c2)CC1 | 10% | -15% | 18% | 4% | 0% | -8%
O=C1CN(C(=O)c2ccc(Br)o2)C(c2ccccc2)c2cc(F)ccc2N1 (stereo not given) | 6% | -27% | 7.9µM* | 11% | -2% | 8%
SMILES | GLP-1R agonist | GLP1R cytotox | GLP-1R inv ag | Pin1 inhibitor | Tb PFK inh | PGK inhibitor
Cc1ccc(Cn2c(SCc3ccc(C(=O)N4CCCCCC4)cc3)nc3ccncc32)cc1 | · | -1% | ? | 1% | · | 2%
Fc1ccc2c(c1)Sc1ccc(Cl)cc1CC2N1CCN(CCC2OCCO2)CC1 (stereo not given) | 17% | ? | 3.5µM* | 5% | · | -1%
C[C@@H](Nc1nc(Cl)nc2nc[nH]c12)c1ccccc1 | · | · | · | -10% | · | ·
O=C1CCCC2=C1C1(CCCOC1)N=C(Nc1nc3ccccc3o1)N2 (stereo not given) | · | · | · | 0% | · | ·
CCc1ccc(-n2nc(C)c3c(C(=O)Nc4cc(OC)cc(OC)c4)cc(C)nc32)cc1 | · | 0% | 5µM* | 20% | · | -4%
O=C(CC1C(=O)N(c2ccccc2)C(=S)N1c1ccccc1)c1ccc(Br)cc1 (stereo not given) | 9% | 1% | 11µM* | 30% | -1% | 20%
CCCCCCN1C[C@H](O)[C@@H](n2cc(-c3ccc(F)cc3)nn2)C[C@@H]1c1ccccc1 | -1% | -18% | 5µM* | · | · | 0%
COc1ccccc1C(O)c1nccn1Cc1ccccc1 (stereo not given) | · | · | · | 2% | · | ·
Cc1ccc(N2C(=O)N(CC(=O)Nc3ccc(C)c(C)c3)C(=O)C2C)cc1 (stereo not given) | -8% | -5% | 10µM* | -3% | -2% | 2%
COc1ccc(CNC(=O)c2cccc(N3CCCS3(=O)=O)c2)cc1OC | · | -8% | ? | 7% | · | -2%
CCc1ccc(-c2cc(C)no2)cc1S(=O)(=O)N1CCC(C)CC1 | 22% | -6% | ? | 5% | -10% | -5%
O=C(N/N=C(\CC(=O)c1cccs1)C(F)(F)F)c1cccnc1 | 4% | 3% | 2.2µM* | -6% | 6% | i
Cc1sc2c(c1C)c(=O)n(-c1ccccc1)c(=O)n2CC(=O)c1ccc(Cl)cc1 | · | 7% | 0% | 27% | · | ·
COc1ccc(Nc2c3c(nc4ccc(NC(=O)/C=C/c5cccc(OC)c5OC)cc24)CCCC3)cc1OC | · | ? | ? | 10% | · | 13%
COc1ccccc1C(=O)Nc1ccc(OCC(=O)N2CC(C)CC(C)C2)cc1 (stereo not given) | -5% | 4% | 10µM* | -5% | -6% | i
CCOC(=O)c1ccc(-c2c(-c3ccccc3OC)sc3ccc(OC)cc23)cc1F | -2% | 17% | 11µM* | 3% | 3% | 5%
CCN(Cc1nc2ccccc2c(=O)[nH]1)C(=O)COc1ccccc1-c1ccccc1 | -5% | ? | 11µM* | 30% | 0% | -3%
Cc1ccc(C2CC(c3ccc(Br)cc3)=NN2C(=O)CSC2=NN3CCCC(=O)N=C3S2)cc1 (stereo not given) | -1% | -17% | 4.5µM* | 10% | 2% | -2%
CN1CCN(c2ccc(-c3cccc(NC(=O)COc4ccccc4)c3)nn2)CC1 | -3% | -10% | 11µM* | 0% | -13% | i

Screening data from PubChem.
